The source of these data is PubChem BioAssay (NCATS).

Results filed as inconclusive are left out. Active and inactive are the calls of the source. Calls follow the shape of the dose curve; as a rule, active = well fitted inhibition curve with a large enough effect; inconclusive = small, poorly fitted or top-dose-only effect; inactive = flat fitted curve, though single readings scatter.
% is scaled to controls: 0 for no effect and ±100 for the full control effect.

Chain of Voltage-gated inwardly rectifying potassium channel KCNH2 (Homo sapiens) (Q12809 whole entry, looked up): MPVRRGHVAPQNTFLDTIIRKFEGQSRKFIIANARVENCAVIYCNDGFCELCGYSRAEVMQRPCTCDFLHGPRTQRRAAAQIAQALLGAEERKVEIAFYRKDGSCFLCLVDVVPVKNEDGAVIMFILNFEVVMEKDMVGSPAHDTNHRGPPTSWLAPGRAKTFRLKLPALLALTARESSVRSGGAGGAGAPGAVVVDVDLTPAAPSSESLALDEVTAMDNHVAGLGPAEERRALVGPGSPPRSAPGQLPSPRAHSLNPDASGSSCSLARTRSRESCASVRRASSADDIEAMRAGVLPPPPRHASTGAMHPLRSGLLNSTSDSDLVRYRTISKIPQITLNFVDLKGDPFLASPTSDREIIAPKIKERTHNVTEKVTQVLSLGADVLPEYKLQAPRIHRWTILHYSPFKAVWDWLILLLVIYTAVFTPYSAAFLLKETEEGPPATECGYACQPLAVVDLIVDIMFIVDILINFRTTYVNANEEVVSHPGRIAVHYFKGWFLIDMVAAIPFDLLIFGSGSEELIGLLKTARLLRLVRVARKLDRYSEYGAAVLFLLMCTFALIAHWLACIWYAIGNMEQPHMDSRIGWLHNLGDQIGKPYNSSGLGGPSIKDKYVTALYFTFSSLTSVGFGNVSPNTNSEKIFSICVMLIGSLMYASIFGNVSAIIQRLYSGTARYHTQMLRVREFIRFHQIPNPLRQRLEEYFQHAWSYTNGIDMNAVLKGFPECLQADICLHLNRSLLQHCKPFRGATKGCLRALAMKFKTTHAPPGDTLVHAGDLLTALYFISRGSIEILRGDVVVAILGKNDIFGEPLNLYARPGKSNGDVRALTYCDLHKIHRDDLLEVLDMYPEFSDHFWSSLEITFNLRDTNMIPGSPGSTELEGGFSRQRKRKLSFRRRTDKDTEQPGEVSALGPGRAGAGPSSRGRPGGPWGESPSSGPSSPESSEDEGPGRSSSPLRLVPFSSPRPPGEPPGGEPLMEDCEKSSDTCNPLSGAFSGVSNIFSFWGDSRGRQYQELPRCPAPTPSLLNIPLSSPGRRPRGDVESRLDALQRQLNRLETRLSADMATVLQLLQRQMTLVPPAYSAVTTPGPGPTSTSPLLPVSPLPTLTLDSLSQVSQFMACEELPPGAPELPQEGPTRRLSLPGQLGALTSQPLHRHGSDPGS

The target in the assay is Voltage-gated inwardly rectifying potassium channel KCNH2 (Homo sapiens) (UniProt Q12809). Put plainly: qHTS Assay for Small Molecule Inhibitors of the Human hERG Channel Activity (AID 588834).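 Also: top concentration of the series differs between compounds; lower thallium flux fluorescence means stronger hERG block; nearly all actives have a fitted effect of over 50% in size.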 The settings on record: U2OS BacMam hERG, FluxOR thallium flux fluorescence; series mostly up to 46.1 µM; activity change, negative = inhibition: at the top concentration. The method in brief:
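In hERG-transduced U2OS cells, dye-loaded for 1 hr at room temperature in dark, test compounds incubated 10 min at 37 °C before thallium stimulation. AC50 values derived by Hill modelling of concentration-response.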
On to `NC(=O)OCC(O)COc1ccc(Cl)cc1` (centres undefined), for which the “activity change, negative = inhibition” value is 2.72% [at 20.6 µM] (inactive).

`Nc1nc2c(c(=O)[nH]1)N(C=O)C(CNc1ccc(C(=O)N[C@@H](CCC(=O)O)C(=O)O)cc1)CN2` (some centres undefined): the “activity change, negative = inhibition” value is -63.6% [at 20.6 µM] (inactive).

Consider `NC(=O)[C@@H]1C[C@]2(NC(=O)NC2=O)c2cc(F)ccc2O1`, for which the “activity change, negative = inhibition” value was 11.6% (inactive).

For `CC[C@H](C)[C@@H]1NC(=O)[C@H](Cc2ccc(O)cc2)NC(=O)[C@@H](N)CSSC[C@@H](C(=O)N2CCC[C@H]2C(=O)N[C@@H](CC(C)C)C(=O)NCC(N)=O)NC(=O)[C@H](CC(N)=O)NC(=O)[C@H](CCC(N)=O)NC1=O`, the “activity change, negative = inhibition” value was 22.5% (inactive).

For `C[C@@H]1C[C@H]2[C@@H]3C[C@H](F)C4=CC(=O)C=C[C@]4(C)[C@@]3(Cl)[C@@H](O)C[C@]2(C)[C@H]1C(=O)COC(=O)C(C)(C)C`, the “activity change, negative = inhibition” value was -2.65% (inactive).

In the case of `C=N[C@@H](C(=O)N[C@@H]1C(=O)N2[C@@H]1SC(C)(C)[C@@H]2C(=O)O)c1ccccc1`, the “activity change, negative = inhibition” value was 10.4% (inactive).

With `CCCC1C(=O)N2C(N(C)C)=Nc3ccc(C)cc3N2C1=O` (centres undefined), the “activity change, negative = inhibition” value was -2.03% [at 20.6 µM] (inactive).

As for `CO[C@H]1O[C@@H]2O[C@@]3(C)CC[C@H]4[C@H](C)CC[C@@H]([C@H]1C)[C@@]24OO3`, the “activity change, negative = inhibition” value is -0.525% (inactive).

Take `OC[C@H]1O[C@@H](O[C@H]2[C@H](O)[C@@H](O)[C@H](O)O[C@@H]2CO)[C@H](O)[C@@H](O)[C@@H]1O`: the “activity change, negative = inhibition” value is 18.8% (inactive).
